# Test results from PubChem BioAssay (EPA / NIEHS).
# Calls of active or inactive are those of the source. The calls were made as follows: active = hit-call score of the fitted dose curve at least 0.9, where 1 is the maximum; inactive = score below 0.9.
# Experiment: CCTE_Shafer_MEA_acute_burst_duration_mean: CCTE's Neural Acute Assay for Mean Burst Duration, Shafer Lab (AID 2284014);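 also: hits are decreases in mean burst duration relative to DMSO controls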
# Method in brief: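 Acute exposure of mature rat cortical networks (DIV 13 or 15) grown on microelectrode arrays to 0.03-40 uM compound. Mean burst duration compared with the 40-min pre-dose baseline over a 40-min post-dose recording at 37 C.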
Structure (SMILES),outcome,AC50
OCCCCO,inactive,
N#Cc1cccnc1,inactive,
Cc1ccccc1OP(=O)(Oc1ccccc1C)Oc1ccccc1C,,21700 nM (active)
CCCCOC(=O)COC(=O)c1ccccc1C(=O)OCCCC,inactive,
Cc1cc(C(F)(C(F)(F)F)C(F)(F)F)ccc1NC(=O)c1cccc(I)c1C(=O)NC(C)(C)CS(C)(=O)=O,inactive,
CN(C)C(=S)S,inactive,
Oc1ccc(Cc2ccc(O)cc2)cc1,inactive,
CC1(C)[C@H](C(=O)O[C@H](C#N)c2cccc(Oc3ccccc3)c2)[C@@H]1/C=C(\Cl)C(F)(F)F,,761 nM (active)
CS(=O)(=O)c1ccc(C(=O)C2C(=O)CCCC2=O)c(Cl)c1COCC(F)(F)F,inactive,
Oc1cc(Cl)c(Cl)cc1Cl,inactive,
O=C(Cc1ccccc1)OCCc1ccccc1,inactive,
CC(C)(C)c1ccccc1O,inactive,
Clc1cccc(Cl)c1Cl,inactive,
CCCCCCCCCCCCc1cccc(S(=O)(=O)O)c1,inactive,
CC(C)[C@@H](Nc1ccc(C(F)(F)F)cc1Cl)C(=O)OC(C#N)c1cccc(Oc2ccccc2)c1 (stereo not given in full),,841 nM (active)

# Experiment: CCTE_Shafer_MEA_acute_per_burst_spike_number_mean: CCTE's Neural Acute Assay for Average Number of Spikes Per Burst, Shafer Lab (AID 2284015);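 also: hits are decreases in mean spikes per burst versus baseline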
# Method in brief: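 We recorded spontaneous network firing of rat cortical neurons for 40 min before and 40 min during exposure to compound at 0.03-40 uM, at 37 C. Spikes were detected adaptively at 8x rms noise, and the change in average spikes per burst was fitted against DMSO.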
Structure (SMILES),outcome,AC50
OCCCCO,inactive,
N#Cc1cccnc1,inactive,
Cc1ccccc1OP(=O)(Oc1ccccc1C)Oc1ccccc1C,,27.8 µM (active)
CCCCOC(=O)COC(=O)c1ccccc1C(=O)OCCCC,inactive,
Cc1cc(C(F)(C(F)(F)F)C(F)(F)F)ccc1NC(=O)c1cccc(I)c1C(=O)NC(C)(C)CS(C)(=O)=O,,20.7 µM (active)
CN(C)C(=S)S,inactive,
Oc1ccc(Cc2ccc(O)cc2)cc1,,25.3 µM (active)
CC1(C)[C@H](C(=O)O[C@H](C#N)c2cccc(Oc3ccccc3)c2)[C@@H]1/C=C(\Cl)C(F)(F)F,,0.679 µM (active)
CS(=O)(=O)c1ccc(C(=O)C2C(=O)CCCC2=O)c(Cl)c1COCC(F)(F)F,inactive,
Oc1cc(Cl)c(Cl)cc1Cl,inactive,
O=C(Cc1ccccc1)OCCc1ccccc1,inactive,
CC(C)(C)c1ccccc1O,inactive,
Clc1cccc(Cl)c1Cl,inactive,
CCCCCCCCCCCCc1cccc(S(=O)(=O)O)c1,inactive,
CC(C)[C@@H](Nc1ccc(C(F)(F)F)cc1Cl)C(=O)OC(C#N)c1cccc(Oc2ccccc2)c1 (stereo not given in full),,0.84 µM (active)
